NALP3 yeast inh: inhibitors of NALP3 inflammasome in yeast; 0.39% of 330,000 active; inhibition, % at 10 µM; Yeast reconstituted NLRP3/ASC/caspase-1, beta-gal luminescence, 24 h;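 active = inhibition of 50% or more; inactive = inhibition below 50%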;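 also: plate controls were induced DMSO wells for no effect and uninduced yeast grown without galactose for full effect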
tim23-1 inh: tim23-1 yeast growth inhibition | S. cerevisiae tim23-1 growth, BacTiter-Glo luminescence, 24 h | inhibition, % at 20 µM | 1.3% of 330,000 active | AID 463212;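 active = growth inhibition of the mutant yeast at or above 50%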;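 also: temperature-sensitive mutant grown at 25 °C; plate controls were DMSO-treated mutant yeast for no effect and medium wells lacking yeast for full effect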
tim10-1 inh: tim10-1 yeast growth inhibition. 2.2% of 330,000 active. S. cerevisiae tim10-1 ts strain growth, BacTiter-Glo, 24 h. inhibition, % at 20 µM;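 active = inhibition of at least 40%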;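 also: mutant grown at 25 °C; 0% = DMSO wells with yeast and 100% = wells holding no yeast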
CR mimetic SO: yeast age-related superoxide inhibition as caloric restriction mimetic. S. cerevisiae aged cells, superoxide DHE fluorescence; active compounds read low. superoxide response (% of plate mean), % at 10 µM. 0.18% of 330,000 active;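 active = superoxide response under a set limit, about three screen SD below normal, cut at about 65% in these data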;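 also: yeast aged for seven days with compound at 30 °C before DHE staining; 100% = average MFI of all compound-treated wells on the plate with controls excluded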
TIM10 inh: TIM10 yeast growth inhibition | S. cerevisiae TIM10 strain growth, BacTiter-Glo luminescence, 24 h | inhibition, % at 10 µM | 1.4% of 330,000 active | AID 463195;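 active = inhibition of 40% or more at the single tested concentration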;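 also: wild-type TIM10 isogenic control strain grown at permissive 25 °C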
tim10-1 confirm: tim10-1 yeast growth inhibition, confirmed; shares compounds with tim10-1 inh; S. cerevisiae tim10-1 ts strain growth, BacTiter-Glo, 24 h; inhibition, % at 20 µM; 56% of 7,400 active; AID 463213;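 active = inhibition of yeast growth at or above a set limit in either of two repeat tests at 20 µM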;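 also: tim10-1 mutant grown at permissive 25 °C to find synthetic lethal compounds; 0% = DMSO yeast wells and 100% = medium wells without yeast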
TIM10 conf: confirmation of TIM10 yeast growth inhibitors. shares compounds with TIM10 inh. S. cerevisiae tim10 strain growth, BacTiter-Glo luminescence, 24 h. inhibition, % at 10 µM. 63% of 4,600 active;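 active = inhibition of yeast growth at or above a set limit in either of two replicates at 10 µM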;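 also: this counterscreen used the strain with wild-type TIM10; 0% = yeast with DMSO and 100% = medium wells lacking yeast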
tim23-1 conf: confirmation of tim23-1 mutant yeast growth inhibitors. shares compounds with tim23-1 inh. S. cerevisiae tim23-1 growth, BacTiter-Glo luminescence, 24 h. inhibition, % at 20 µM. 83% of 4,400 active;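 active = inhibition above about 39% in either of two replicate wells at 20 µM, limit read from the data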;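 also: temperature-sensitive tim23-1 mutant grown at 25 °C; 0% = DMSO wells with yeast and 100% = medium wells without yeast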
Starred values were filed as active, the others as inactive; · = no result given. This is a sample that favours compounds with a hit; in the whole collection about 3.8% have one here.

SMILES	NALP3 yeast inh	tim23-1 inh	tim10-1 inh	CR mimetic SO	TIM10 inh	tim10-1 confirm	TIM10 conf	tim23-1 conf
O=[N+]([O-])c1c(Nc2ccccn2)cc(Cl)c2nonc12	39	94*	94*	87	95*	94*	100*	96*
O=C(Nc1ccc(N2CCN(C(=O)c3cccs3)CC2)cc1)c1ccc([N+](=O)[O-])o1	15	71*	72*	108	72*	74*	77*	85*
CS(=O)(=O)Nc1cccc(C(=O)OCCCOc2ccc(F)cc2)c1	8	19	13	103	-10	·	·	·
Oc1ccc(F)cc1-c1cc(-c2ccc3c(c2)OCCO3)n[nH]1	24	-6	3	97	17	·	·	·
CCn1c(CC(=O)Nc2ccccc2F)nnc1SCC(=O)NC1CCCC1	-3	13	5	97	-7	·	·	·
Cc1nn(-c2ccccc2)c2c1C1(C(=O)N3c4c(cccc41)C(C)CC3(C)C)C(C#N)=C(N)O2 (configuration not stated)	3	69*	75*	93	52*	73*	43*	78*
O=C(CCCCCN1C(=O)c2ccccc2C1=O)Nc1ccc(C(=O)O)cc1	10	11	8	87	9	·	·	·
CC(C)Cc1nnc(NC(=O)C2CCN(C(=O)c3ccc(Cl)cc3)CC2)s1	3	19	10	80	11	·	·	·
COc1ccc(S(=O)(=O)N2CCN(C(=O)c3oc4ccccc4c3C)CC2)cc1	31	53*	57*	98	44*	43*	55*	54*
COc1ccc(Nc2nc(-c3ccccc3)nc3ccccc23)cc1	25	67*	52*	122	39	40*	·	63*
CCOC(=O)c1ccc(NC(=O)CCC2COc3ccccc3O2)cc1 (configuration not stated)	14	53*	41*	78	36	36*	·	48*
CC1=C(C)/C(=N\OC(=O)/C=C/c2ccccc2)C=CC1=O	5	21	27	102	6	·	·	·
COc1ccc(C(=O)C2CCCN(C(=O)C3=CCCC3)C2)cc1OC (configuration not stated)	21	16	-15	104	-11	·	·	·
[O-][n+]1c2c(c3c4non(O)c4ccc31)CCCC2	27	63*	70*	79	61*	70*	52*	64*
CC[C@@H]1C/C=C\Cc2ccccc2[C@H](C(=O)C[C@@H](O)CC(C)=O)OC1=O	-10	52*	54*	95	39	53*	·	49*
CNCc1ccccc1Sc1cc(O)ccc1O	18	60*	51*	106	36	47*	·	56*
CC1CCc2sc(C(=O)N(C)CC(=O)Nc3ccc(N4CCOCC4)cc3)cc2C1 (configuration not stated)	21	10	15	96	-14	·	·	·
CCOc1cccc(CNc2ccc(O)cc2)c1OCc1ccc(Cl)cc1Cl	5	62*	42*	92	33	35*	·	54*
O=C(O/N=C1\C(=O)N(c2ccccc2)c2ccccc21)C1CC1	0	69*	47*	97	40	44*	·	64*
COc1ccc(C(=O)N2CCN(c3ccccc3)CC2)cc1S(=O)(=O)NC1CC1	12	20	8	·	-3	·	·	·
Cc1nc(NN)c2c3c(sc2n1)COC(C)(C)C3	2	-4	0	102	10	·	·	·
N/C(=N\OC(=O)COc1ccccc1Cl)c1ccc(Cl)cc1	34	60*	70*	98	54*	49*	43*	76*
CCOC(=O)C1CCCN(C(=O)CN2C(=O)COc3ccc(C(C)(C)C)cc32)C1 (configuration not stated)	24	31	30	111	23	·	·	·
CCSc1nnc([C@H](Cc2ccccc2)NC(=O)OC(C)(C)C)o1	4	14	25	96	23	·	·	·
Oc1ccc(N=Nc2ccc3ccccc3c2)cc1	42	-16	-62	84	6	·	·	·
SMILES	NALP3 yeast inh	tim23-1 inh	tim10-1 inh	CR mimetic SO	TIM10 inh	tim10-1 confirm	TIM10 conf	tim23-1 conf
O=C(OCn1ncc(Br)c(Br)c1=O)c1ccc(F)cc1	1	55*	73*	106	71*	65*	-14	38
Cc1cc2cc(C=C(C#N)C#N)c(Cl)nc2cc1C	18	62*	55*	98	38	56*	·	66*
CSCCC(NC(N)=O)C(=O)Nc1cccc(C#N)c1 (configuration not stated)	10	13	2	88	11	·	·	·
CCC(C)(C)C1CCC2(CC1)NC(=O)N(CC(=O)N1CCN(S(=O)(=O)c3cc(C)ccc3C)CC1)C2=O (configuration not stated)	26	10	9	92	4	·	·	·
CN(C)c1ccc(Nc2nc(N)c3ccccc3n2)cc1	19	43	55*	94	44*	50*	36*	·
O=C(Oc1ccccc1/C=C\C(=O)c1cc2ccccc2o1)c1ccccc1	27	50*	47*	81	50*	41*	31*	49*
Cc1ccc(NCc2nnc3n2CCCCC3)cc1	8	11	25	102	-7	·	·	·
Cc1cc2ncn(/N=C/c3ccc([N+](=O)[O-])s3)c2cc1C	·	·	·	113	·	·	·	·
COc1ccc(/C=C2\SC(N3CCc4ccccc4C3)=NC2=O)cc1	25	65*	55*	95	53*	50*	-14	52*
Cc1cc(C)c(C(=O)/C=C/C=C/c2ccccc2)c(=O)[nH]1	12	21	27	89	30	·	·	·
Cc1ccc(C2=NOC(=O)/C2=C\c2ccc(C)o2)cc1	30	79*	59*	76	45*	39*	39*	80*
CCOC(=O)CNC(=O)CCc1nnc2ccc(N3CCC(C)CC3)nn12	4	-2	-5	121	4	·	·	·
CC(C)n1ncc2c(C(=O)NCC(=O)Nc3ccccc3Br)cc(C3CC3)nc21	21	53*	42*	136	8	26	·	44*
Cc1ccc(/C(N)=N/OC(=O)C23CC4CC(CC(C4)C2)C3)cc1	4	80*	58*	97	85*	42*	86*	67*
O=C1/C(=C/c2ccccc2)CCC1C1CCCC1 (configuration not stated)	23	17	16	99	12	·	·	·
O=C(N/N=C/c1ccccc1O)NC12CC3CC(CC(C3)C1)C2	14	71*	44*	91	29	36*	·	68*
CC(SC#N)C(=O)C12CC3CC(CC(C3)C1)C2 (configuration not stated)	19	66*	53*	99	55*	39*	41*	50*
Nc1nc(N)c(N=Nc2ccc(C(=O)O)cc2)c(N)n1	-5	-6	15	90	-6	·	·	·
